# Source: PubChem
# A selection: hits, their analogues and other compounds. The true share with any hit is near 19%.
# TDP1 cell noCPT: qHTS for Inhibitors of human tyrosyl-DNA phosphodiesterase 1 (TDP1): qHTS in cells in absence of CPT; Potency, µM (series often up to 46.2 µM), usual class: inhibitors; DT40 Tdp1-/- hTDP1 cells, no CPT, ATP luminescence, 48 h; AID 686978, 2013; 420,000 tested, 15% active; further: nearly all actives have a fitted effect of over 55% in size
#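 No-CPT arm: Tdp1-/-;hTDP1 DT40 cells (400/well) plus compounds, incubated ≥48 hr at 37 °C. Readout CellTiter-Glo luminescence.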
# IL1B secr inh: qHTS for Inhibitors of Inflammasome Signaling: IL-1-beta AlphaLISA Primary Screen. THP-1 LPS/ATP IL-1B secretion, AlphaLISA, 16 h; hits give low values. activity change, % at 57.5 µM. 360,000 tested, 4.7% active. AID 743279, 2014; in the data active means activity change below about -50%; inconclusive means mostly about -30% to -49%
#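 Secreted IL-1B measured by AlphaLISA bead assay after 16 h compound exposure of THP-1 cells; compounds (final up to 57.5 uM) added 1 h before LPS (250 ng/mL) and ATP (1.25 mM) stimulation; lower signal means less secretion.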
# HT1080 IDH1KD tx: qHTS for induction of synthetic lethality in tumor cells producing 2HG: qHTS for the HT-1080-IDH1KD cell line | HT-1080 IDH1 knockdown viability, ATP luminescence, 48 h | Potency, µM (series often up to 46.1 µM), usual class: cytotoxic | 360,000 tested, 2% active | AID 686971, 2013
#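 After a 2 h attachment period, IDH1KD HT-1080 cells took pin-transferred compound for 48 h at 37 °C; ATP-based luminescence after 10 min room-temperature reagent incubation reported viability.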
# HT1080-NT tox: qHTS for induction of synthetic lethality in tumor cells producing 2HG: qHTS for the HT-1080-NT fibrosarcoma cell line; HT-1080-NT fibrosarcoma viability, CellTiter-Glo ATP luminescence, 48 h; Potency, µM (doses to about 46.1 µM), most hits filed as cytotoxic; 360,000 tested, 1.6% active;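 further: NT is the 2HG producing partner of a matched IDH1 knockdown line; nearly all actives have a fitted effect of over 55% in size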
#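 Read-out is CellTiter-Glo luminescence after 10 minutes at room temperature, following 48 hours' compound treatment of HT-1080-NT cells (750 cells/well, RPMI, 5% FBS, 37 degrees C).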
# DT40 TDP1 CPT: qHTS for Inhibitors of human tyrosyl-DNA phosphodiesterase 1 (TDP1): qHTS in cells in presence of CPT | chicken DT40 Tdp1-/-;hTDP1 cells + 20 nM CPT, ATP luminescence, 48 h | Potency, µM (doses to about 46.2 µM), hits mostly inhibitors | 420,000 tested, 12% active | AID 686979, 2013; further: nearly all actives have a fitted effect of over 55% in size
#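 Cell growth measured by CellTiter-Glo luminescence after a minimum 48 h, 37 C compound exposure with 20 nM CPT in Tdp1-knockout DT40 cells stably expressing hTDP1, seeded 400/well; qHTS titration format.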
# A number is an active result; – = inactive; ? = inconclusive; · = no result given; ! = not active in a repeat; [ ] = dose if it differs, or a comment. Unless noted, the call rests on the fitted dose curve; in most records, active means well fitted curve in the direction sought with a large enough effect; inconclusive means small, poorly fitted or top-dose-only effect, or another doubt; inactive means no such curve, though single readings can be large; an effect the other way counts as inactive or inconclusive.
SMILES,TDP1 cell noCPT,IL1B secr inh,HT1080 IDH1KD tx,HT1080-NT tox,DT40 TDP1 CPT
CN1CCN(c2ccc(CNC(=O)C3Cc4c(-c5ccc(Cl)cc5)ccnc4O3)cc2)CC1 (configuration not stated),16.4µM,?,?,?,?
CC1CCN(S(=O)(=O)c2ccc([N+](=O)[O-])cc2)CC1,–,–,–,–,–
Cc1ccc(-n2nc3c(=O)n(CC(=O)NCCc4ccccc4C)nc(C)c3c2C)cc1,?,–,–,–,?
COCCn1c(=O)c2c(nc3n2CCCN3CCc2ccccc2)n(C)c1=O,–,–,–,–,–
Cc1nnc(C)c2c(C)n(-c3ccc(Cl)c(N)c3)c(C)c12,?,–,–,?,?
COc1ccc(-n2ccc(=O)c3c2CCCC3=O)cc1,–,–,–,–,–
CS(=O)(=O)N1CCCCC1c1cc(C(=O)Nc2ccccc2Cl)no1 (configuration not stated),–,?,–,–,–
CC1CN(CC(=O)Nc2ccccc2Sc2ccccc2)CC(C)O1 (configuration not stated),23µM,–,–,–,23µM
Cc1cc(N)c(-n2cc3c(c2-c2ccc(Br)cc2)c(=O)n(C)c(=O)n3C)cc1C,13µM,·,·,·,16.4µM
Cc1ccc(CNC(=O)CSC2=Nc3ccccc3N=C(c3ccc(F)cc3)C2)cc1,–,·,·,·,–
CC(=O)Nc1ccc(Nc2nnc(-c3ccc(C)c(S(N)(=O)=O)c3)c3ccccc23)cc1,–,–,–,–,–
CCOC(=O)c1c(NCC2CCCO2)c2ccccc2[nH]c1=O (configuration not stated),–,–,–,–,–
Cn1c2ccccc2c2nnc(SCC(=O)NC3CCCC3)nc21,?,–,–,–,–
Cc1cc(C)c2c(CN3CCCCC3)cc(=O)oc2c1,–,–,–,–,–
Cc1cc(N2CCCCC2)nc2ccc(NC(=O)/C=C/c3ccccc3Cl)cc12,10µM,·,·,·,13µM
CCOc1ccc(C2CC(c3ccc(OC)c(OC)c3)n3nc(N)nc3N2)cc1 (configuration not stated),–,–,–,–,–
O=C(CCN1C(=O)/C(=C\c2ccc(F)cc2)SC1=S)Nc1ccc(O)cc1,23.1µM,–,–,–,–
CC(C)CC(C(=O)O)N(Cc1ccccc1)Cc1ccccc1 (configuration not stated),?,–,–,–,–
COc1ccc(N(CC(=O)NCc2ccc3c(c2)OCO3)S(=O)(=O)c2ccccc2[N+](=O)[O-])c(OC)c1,?,–,–,–,26µM
CCN(C(=O)C(C)OC(=O)c1nn(-c2ccccc2C(F)(F)F)cc1O)c1ccccc1 (configuration not stated),–,–,–,–,–
C[N+](C)(C)CCC(=O)c1cccc2ccccc12,0.92µM,·,·,·,0.58µM
O=S(=O)(Nc1c(F)cccc1F)c1ccc(Cl)nc1,–,–,–,–,–
Cc1nn(-c2ccc(N3CCCC3)nn2)c(C)c1CCC(=O)NCc1ccc(F)cc1,–,·,·,·,–
Nc1ccn([C@@H]2O[C@H](CO)[C@@H](O)C2(F)F)c(=O)n1,0.0094µM,·,·,·,0.0094µM
CCOc1ccc(S(=O)(=O)NCCC(=O)N(C)CC(=O)Nc2ccc(N3CCOCC3)cc2)cc1,?,–,–,–,–
SMILES,TDP1 cell noCPT,IL1B secr inh,HT1080 IDH1KD tx,HT1080-NT tox,DT40 TDP1 CPT
COC(=O)c1c(-c2cccnc2)csc1NC(=O)c1ccc2c(c1)OCO2,23.1µM,–,–,–,?
NC(=O)C[n+]1cccc2ccccc21,–,–,–,–,–
CON=C1C[C@]2(C[C@@H]3C[C@@H](C/C=C(\C)C[C@@H](C)/C=C/C=C4\CO[C@@H]5[C@H](O)C(C)=C[C@@H](C(=O)O3)[C@]45O)O2)O[C@H](/C(C)=C/C(C)C)[C@H]1C,21µM!,·,·,·,4.2µM!
Cc1ccc(NC(=S)NNC(=O)C2CC2c2ccc(C)cc2)cc1 (configuration not stated),–,–,–,–,–
CCc1ccccc1N1C(=O)C2CC=CCC2C1=O (configuration not stated),16.4µM,–,–,–,?
CC1(C(=O)NCC2CCCCC2)CCN1C(=O)Cc1ccc(-c2ccccc2)cc1 (configuration not stated),23.1µM,–,?,?,?
Cc1ccc(Cc2c(C)c(C#N)c3[nH]c4ccccc4n3c2=O)cc1,23µM,–,–,–,?
CC(=O)N1CCN(c2c(F)c(F)c(C(F)(F)F)c(F)c2F)CC1,14.6µM,–,–,–,?
